{"source": "the supplement of paper PMC10849652", "experiment_in_all_cases": "log2 fold change, soluble protein after heating vs DMSO (PISA); higher = thermal stabilisation; K562 lysate, 10 uM; active = over 0.2 and 3.5 SD of the protein, either way, in both replicates (recomputed)", "key": {"vorinostat": {"compound": "O=C(CCCCCCC(=O)Nc1ccccc1)NO [vorinostat]", "summary_of_the_method": "(§1)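 The values are log-two fold changes in thermal stability compared with solvent controls and come from duplicates. They were obtained by TMTpro 16plex LC-MS/MS, with channel sums equalised, on the supernatant after 21,000xg for 90 min. That supernatant came from crude K562 extract at 1 mg/mL protein treated with 10 μM compound for 30 min, heated for 3 min across 48°C-58°C, pooled and brought to 0.5% NP-40 at 4°C.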"}, "silmitasertib": {"compound": "O=C(O)c1ccc2c(c1)nc(Nc1cccc(Cl)c1)c1ccncc12 [silmitasertib]", "summary_of_the_method": "as §1"}, "[1]": {"compound": "O=C1NC(=O)C(c2cnc3ccccn23)=C1c1cn2c3c(cc(F)cc13)CN(C(=O)N1CCCCC1)CC2", "summary_of_the_method": "as §1"}, "[2]": {"compound": "NCC(=O)Nc1ccc(-n2nc(C(F)(F)F)cc2-c2ccc3c(ccc4ccccc43)c2)cc1", "summary_of_the_method": "as §1"}, "entospletinib": {"compound": "c1cn2cc(-c3ccc4cn[nH]c4c3)nc(Nc3ccc(N4CCOCC4)cc3)c2n1 [entospletinib]", "summary_of_the_method": "as §1"}}, "note": "About 8,800 targets were measured; listed, in parts, are those with a hit and a random draw of the rest. About 0.5% of all pairs of compound and target were hits. Unmarked numbers belong to inactive results.", "data": [{"target": "ANXA2 (UniProt H0YL33)", "values": [{"measurement": "log2 fold change", "setting": "vorinostat", "result": -0.153}, {"measurement": "log2 fold change", "setting": "silmitasertib", "result": 0.16}, {"measurement": "log2 fold change", "setting": "[1]", "result": 0.042}]}, {"target": "ANKRD44 isoform 2 (UniProt Q8N8A2)", "sequence (Q8N8A2 whole entry, looked up)": "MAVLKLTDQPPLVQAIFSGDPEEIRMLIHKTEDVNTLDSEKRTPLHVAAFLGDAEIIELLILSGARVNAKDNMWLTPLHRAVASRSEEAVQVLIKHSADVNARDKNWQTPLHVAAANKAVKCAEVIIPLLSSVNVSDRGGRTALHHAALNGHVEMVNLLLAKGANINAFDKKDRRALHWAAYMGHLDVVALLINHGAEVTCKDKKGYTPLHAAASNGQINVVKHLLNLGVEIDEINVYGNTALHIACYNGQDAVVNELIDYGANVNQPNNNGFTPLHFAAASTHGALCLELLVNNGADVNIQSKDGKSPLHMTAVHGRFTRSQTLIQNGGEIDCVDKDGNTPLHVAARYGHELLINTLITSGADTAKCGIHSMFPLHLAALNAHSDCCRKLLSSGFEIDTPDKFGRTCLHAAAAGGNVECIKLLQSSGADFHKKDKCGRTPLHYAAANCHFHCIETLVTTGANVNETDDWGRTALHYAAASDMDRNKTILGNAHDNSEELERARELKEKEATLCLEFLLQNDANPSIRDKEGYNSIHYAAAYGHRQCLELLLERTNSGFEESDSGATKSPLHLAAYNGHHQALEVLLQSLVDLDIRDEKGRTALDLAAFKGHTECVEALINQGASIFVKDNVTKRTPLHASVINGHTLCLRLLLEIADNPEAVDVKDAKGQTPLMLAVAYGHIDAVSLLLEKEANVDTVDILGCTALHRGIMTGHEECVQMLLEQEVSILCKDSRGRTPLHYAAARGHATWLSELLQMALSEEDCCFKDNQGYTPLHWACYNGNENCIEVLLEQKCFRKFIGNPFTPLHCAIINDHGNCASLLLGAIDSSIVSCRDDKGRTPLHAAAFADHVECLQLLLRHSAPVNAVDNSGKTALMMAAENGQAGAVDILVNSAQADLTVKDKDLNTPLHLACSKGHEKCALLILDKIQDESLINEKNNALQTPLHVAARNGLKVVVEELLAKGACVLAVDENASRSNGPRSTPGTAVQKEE", "values": [{"measurement": "log2 fold change", "setting": "[2]", "result": 0.127}, {"measurement": "log2 fold change", "setting": "vorinostat", "result": 0.073}, {"measurement": "log2 fold change", "setting": "silmitasertib", "result": 0.005}, {"measurement": "log2 fold change", "setting": "entospletinib", "result": -0.115}]}, {"target": "ANKRD30B (UniProt Q9BXX2)", "sequence (Q9BXX2 whole entry, looked up)": "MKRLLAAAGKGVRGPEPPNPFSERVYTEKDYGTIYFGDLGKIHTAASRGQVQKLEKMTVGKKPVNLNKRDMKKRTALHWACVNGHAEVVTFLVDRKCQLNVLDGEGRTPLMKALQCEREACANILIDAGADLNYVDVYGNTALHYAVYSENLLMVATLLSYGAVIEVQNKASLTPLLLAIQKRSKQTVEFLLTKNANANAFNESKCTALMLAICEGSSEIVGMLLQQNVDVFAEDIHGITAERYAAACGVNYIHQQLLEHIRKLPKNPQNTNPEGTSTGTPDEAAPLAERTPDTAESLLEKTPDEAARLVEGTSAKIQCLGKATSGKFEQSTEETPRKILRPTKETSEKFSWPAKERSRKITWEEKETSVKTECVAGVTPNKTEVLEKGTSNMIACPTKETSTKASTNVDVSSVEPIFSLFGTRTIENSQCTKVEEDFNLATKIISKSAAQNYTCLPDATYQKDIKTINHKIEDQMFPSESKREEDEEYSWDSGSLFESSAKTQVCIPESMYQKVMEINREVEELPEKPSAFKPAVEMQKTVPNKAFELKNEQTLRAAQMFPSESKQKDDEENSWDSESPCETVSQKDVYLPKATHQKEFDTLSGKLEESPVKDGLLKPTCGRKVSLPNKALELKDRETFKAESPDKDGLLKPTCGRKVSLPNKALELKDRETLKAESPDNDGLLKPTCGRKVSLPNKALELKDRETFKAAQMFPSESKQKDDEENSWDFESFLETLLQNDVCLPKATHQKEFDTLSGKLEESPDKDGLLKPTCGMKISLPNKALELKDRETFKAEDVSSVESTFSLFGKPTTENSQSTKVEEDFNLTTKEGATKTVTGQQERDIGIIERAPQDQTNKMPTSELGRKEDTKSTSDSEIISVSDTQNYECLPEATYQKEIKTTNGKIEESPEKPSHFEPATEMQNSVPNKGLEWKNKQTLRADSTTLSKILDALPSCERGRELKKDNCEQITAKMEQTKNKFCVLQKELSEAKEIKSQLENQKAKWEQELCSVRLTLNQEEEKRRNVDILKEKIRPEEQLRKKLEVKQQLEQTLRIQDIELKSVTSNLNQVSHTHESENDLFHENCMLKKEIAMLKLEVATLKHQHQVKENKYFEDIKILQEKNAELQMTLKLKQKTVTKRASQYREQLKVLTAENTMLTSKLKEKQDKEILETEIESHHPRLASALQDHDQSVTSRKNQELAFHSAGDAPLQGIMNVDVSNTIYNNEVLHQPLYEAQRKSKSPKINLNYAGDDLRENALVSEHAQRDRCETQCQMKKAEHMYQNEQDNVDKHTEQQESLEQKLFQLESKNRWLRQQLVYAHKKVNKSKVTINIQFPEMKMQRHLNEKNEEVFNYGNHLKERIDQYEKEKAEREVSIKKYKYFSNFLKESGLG", "values": [{"measurement": "log2 fold change", "setting": "[2]", "result": 0.228}, {"measurement": "log2 fold change", "setting": "vorinostat", "result": 0.147}, {"measurement": "log2 fold change", "setting": "silmitasertib", "result": 0.047}, {"measurement": "log2 fold change", "setting": "entospletinib", "result": 0.025}]}, {"target": "ACTG1 (UniProt K7EM38)", "values": [{"measurement": "log2 fold change", "setting": "entospletinib", "result": -0.453}]}, {"target": "ACYP1 (UniProt P07311)", "values": [{"measurement": "log2 fold change", "setting": "[2]", "result": -0.015}, {"measurement": "log2 fold change", "setting": "vorinostat", "result": 0.127}, {"measurement": "log2 fold change", "setting": "silmitasertib", "result": -0.028}, {"measurement": "log2 fold change", "setting": "[1]", "result": -0.002}, {"measurement": "log2 fold change", "setting": "entospletinib", "result": 0.008}]}, {"target": "ABHD12 isoform 2 (UniProt Q8N2K0)", "sequence (Q8N2K0 whole entry, looked up)": "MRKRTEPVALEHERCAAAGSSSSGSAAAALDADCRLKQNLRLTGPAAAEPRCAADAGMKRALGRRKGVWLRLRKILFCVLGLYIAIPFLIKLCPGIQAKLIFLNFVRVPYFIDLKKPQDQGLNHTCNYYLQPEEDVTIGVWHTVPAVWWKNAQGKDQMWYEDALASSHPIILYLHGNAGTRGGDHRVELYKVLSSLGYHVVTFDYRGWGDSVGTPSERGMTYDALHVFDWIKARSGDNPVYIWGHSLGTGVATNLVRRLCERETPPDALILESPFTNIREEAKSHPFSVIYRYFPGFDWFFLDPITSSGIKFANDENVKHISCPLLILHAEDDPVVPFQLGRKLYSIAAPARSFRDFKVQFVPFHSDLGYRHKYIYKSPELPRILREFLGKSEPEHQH", "values": [{"measurement": "log2 fold change", "setting": "[2]", "result": -0.003}, {"measurement": "log2 fold change", "setting": "vorinostat", "result": "0.392 (active)"}, {"measurement": "log2 fold change", "setting": "silmitasertib", "result": -0.026}, {"measurement": "log2 fold change", "setting": "[1]", "result": -0.023}, {"measurement": "log2 fold change", "setting": "entospletinib", "result": -0.023}]}, {"target": "ANKRD27 (UniProt Q96NW4)", "sequence (Q96NW4 whole entry, looked up)": "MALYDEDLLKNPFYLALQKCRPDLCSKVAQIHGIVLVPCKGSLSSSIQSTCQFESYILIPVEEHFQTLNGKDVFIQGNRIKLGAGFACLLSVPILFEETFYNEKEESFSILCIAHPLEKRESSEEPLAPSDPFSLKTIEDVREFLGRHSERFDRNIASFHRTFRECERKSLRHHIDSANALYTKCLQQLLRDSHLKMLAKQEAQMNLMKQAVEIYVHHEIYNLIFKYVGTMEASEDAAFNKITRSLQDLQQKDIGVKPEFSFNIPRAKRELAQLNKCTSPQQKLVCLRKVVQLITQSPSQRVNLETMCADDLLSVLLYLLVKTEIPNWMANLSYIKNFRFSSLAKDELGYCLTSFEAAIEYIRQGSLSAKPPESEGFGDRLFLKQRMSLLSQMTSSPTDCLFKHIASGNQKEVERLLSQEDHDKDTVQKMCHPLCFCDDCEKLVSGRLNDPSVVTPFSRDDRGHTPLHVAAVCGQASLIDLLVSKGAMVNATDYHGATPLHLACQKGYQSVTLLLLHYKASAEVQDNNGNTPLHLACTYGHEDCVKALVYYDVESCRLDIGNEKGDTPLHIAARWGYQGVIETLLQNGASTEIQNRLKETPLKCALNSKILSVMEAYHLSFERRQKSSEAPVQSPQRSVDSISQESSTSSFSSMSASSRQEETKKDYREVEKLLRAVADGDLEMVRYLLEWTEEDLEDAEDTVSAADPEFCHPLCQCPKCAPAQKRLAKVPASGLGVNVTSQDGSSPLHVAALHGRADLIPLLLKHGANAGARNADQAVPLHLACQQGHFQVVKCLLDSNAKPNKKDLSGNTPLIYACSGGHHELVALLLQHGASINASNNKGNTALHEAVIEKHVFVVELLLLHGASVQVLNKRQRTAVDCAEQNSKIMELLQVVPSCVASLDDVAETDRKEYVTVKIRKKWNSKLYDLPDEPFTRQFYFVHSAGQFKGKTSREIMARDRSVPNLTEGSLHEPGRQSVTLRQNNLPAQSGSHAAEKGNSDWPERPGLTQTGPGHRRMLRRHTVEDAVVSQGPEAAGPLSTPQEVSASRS", "values": [{"measurement": "log2 fold change", "setting": "[2]", "result": -0.066}, {"measurement": "log2 fold change", "setting": "vorinostat", "result": "-0.451 (active)"}, {"measurement": "log2 fold change", "setting": "silmitasertib", "result": -0.025}, {"measurement": "log2 fold change", "setting": "[1]", "result": 0.022}, {"measurement": "log2 fold change", "setting": "entospletinib", "result": 0.01}]}, {"target": "ALKBH1 (UniProt Q13686)", "sequence (Q13686 whole entry, looked up)": "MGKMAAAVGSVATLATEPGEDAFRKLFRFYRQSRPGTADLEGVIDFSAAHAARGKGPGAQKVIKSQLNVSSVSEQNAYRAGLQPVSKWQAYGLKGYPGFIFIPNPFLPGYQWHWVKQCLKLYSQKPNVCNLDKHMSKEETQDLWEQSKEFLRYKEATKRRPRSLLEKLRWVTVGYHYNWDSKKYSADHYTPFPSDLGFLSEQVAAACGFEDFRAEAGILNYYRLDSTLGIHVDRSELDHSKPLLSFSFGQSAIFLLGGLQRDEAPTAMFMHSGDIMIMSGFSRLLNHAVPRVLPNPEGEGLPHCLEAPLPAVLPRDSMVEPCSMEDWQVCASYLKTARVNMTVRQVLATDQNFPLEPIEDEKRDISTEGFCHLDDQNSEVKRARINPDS", "values": [{"measurement": "log2 fold change", "setting": "[2]", "result": -0.089}, {"measurement": "log2 fold change", "setting": "vorinostat", "result": "-0.284 (active)"}, {"measurement": "log2 fold change", "setting": "silmitasertib", "result": 0.135}, {"measurement": "log2 fold change", "setting": "entospletinib", "result": -0.052}]}, {"target": "ANKRD54 (UniProt Q6NXT1)", "sequence (Q6NXT1 whole entry, looked up)": "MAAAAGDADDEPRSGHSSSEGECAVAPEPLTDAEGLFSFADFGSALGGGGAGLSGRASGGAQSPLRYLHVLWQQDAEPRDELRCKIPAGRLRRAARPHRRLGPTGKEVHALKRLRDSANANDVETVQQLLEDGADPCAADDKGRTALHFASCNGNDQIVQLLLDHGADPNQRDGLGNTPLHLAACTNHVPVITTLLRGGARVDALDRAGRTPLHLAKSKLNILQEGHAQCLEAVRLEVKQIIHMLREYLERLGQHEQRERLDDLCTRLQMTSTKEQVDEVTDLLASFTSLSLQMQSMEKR", "values": [{"measurement": "log2 fold change", "setting": "[2]", "result": 0.023}, {"measurement": "log2 fold change", "setting": "vorinostat", "result": "-0.245 (active)"}, {"measurement": "log2 fold change", "setting": "silmitasertib", "result": 0.007}, {"measurement": "log2 fold change", "setting": "[1]", "result": -0.076}, {"measurement": "log2 fold change", "setting": "entospletinib", "result": -0.006}]}, {"target": "AIF1L (UniProt Q9BQI0)", "sequence (Q9BQI0 whole entry, looked up)": "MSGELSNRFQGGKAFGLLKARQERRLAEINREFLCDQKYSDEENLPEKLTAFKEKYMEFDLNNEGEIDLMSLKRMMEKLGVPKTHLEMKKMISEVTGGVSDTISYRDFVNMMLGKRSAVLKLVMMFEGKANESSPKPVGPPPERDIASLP", "values": [{"measurement": "log2 fold change", "setting": "vorinostat", "result": -0.048}, {"measurement": "log2 fold change", "setting": "silmitasertib", "result": 0.083}, {"measurement": "log2 fold change", "setting": "[1]", "result": 0.022}, {"measurement": "log2 fold change", "setting": "entospletinib", "result": 0.116}]}, {"target": "AIFM2 (UniProt Q9BRQ8)", "sequence (Q9BRQ8 whole entry, looked up)": "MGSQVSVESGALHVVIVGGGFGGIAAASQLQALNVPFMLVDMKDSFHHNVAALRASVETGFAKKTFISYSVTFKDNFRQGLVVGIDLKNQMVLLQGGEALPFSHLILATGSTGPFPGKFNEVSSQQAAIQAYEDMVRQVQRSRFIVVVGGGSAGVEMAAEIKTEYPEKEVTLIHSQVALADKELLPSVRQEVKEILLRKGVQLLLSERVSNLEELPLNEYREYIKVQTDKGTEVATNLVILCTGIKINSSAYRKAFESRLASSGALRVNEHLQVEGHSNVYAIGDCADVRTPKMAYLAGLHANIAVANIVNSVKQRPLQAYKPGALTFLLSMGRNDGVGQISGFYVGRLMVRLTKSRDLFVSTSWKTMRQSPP", "values": [{"measurement": "log2 fold change", "setting": "[2]", "result": -0.014}, {"measurement": "log2 fold change", "setting": "vorinostat", "result": -0.261}, {"measurement": "log2 fold change", "setting": "silmitasertib", "result": -0.015}, {"measurement": "log2 fold change", "setting": "[1]", "result": 0.188}, {"measurement": "log2 fold change", "setting": "entospletinib", "result": 0.003}]}, {"target": "ABRACL (UniProt Q9P1F3)", "values": [{"measurement": "log2 fold change", "setting": "vorinostat", "result": "-0.845 (active)"}, {"measurement": "log2 fold change", "setting": "silmitasertib", "result": 0.111}, {"measurement": "log2 fold change", "setting": "[1]", "result": 0.088}]}]}
